Bioassay records deposited in PubChem by The Scripps Research Institute Molecular Screening Center.
TTR transcr act = increases transthyretin transcription | SH-SY5Y TTR promoter Gaussia luciferase, luminescence; 100% = recombinant luciferase protein wells | activation, % at 16.7 µM | hit rate 1.3% among 92,000 | AID 1117267;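 active = activation above the mean of all tested compounds plus 3 SD, cut at about 9.5% in these data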;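 also: cells exposed to compounds for one day before reading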
HuH7 TTR inh = decreases TTR transcription in HuH7 cells in activator counter-screen; AID 1117279; hit rate 4% among 1,100; HuH7 TTR promoter-Gaussia luciferase reporter, luminescence; inhibition, % at 16.7 µM; shares compounds with TTR transcr act;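 active = average inhibition above the solvent-only control wells' mean plus 3 SD, cut at about 15% in these data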;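 also: inhibitors lower well luminescence so higher value means more inhibition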
TTR act confirm = human TTR transcription activation, confirmation; shares compounds with TTR transcr act; SHSY5Y TTR promoter Gaussia luciferase, luminescence; 100% = purified Lucia enzyme wells, no cells; activation, % at 16.7 µM; 1,100 tested, under 10 active;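 active = mean activation above a set limit taken from the earlier primary screen, cut at about 11% in these data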
Numbers stand for hits; i = inactive. This is one part of a sample in which hits are shown more often than they occur.

SMILES	TTR transcr act	others
c1nc(NCC2CCCC2)c2cc(-c3ccc4c(c3)OCO4)ccc2n1	i
COC[C@H]1CCCN1c1cccc2c1S(=O)(=O)N1CC[C@H](C1)O2	i
COC(=O)[C@]12C[C@H](CC(=O)N3CCCC3)C(=O)N(CCc3ccc(OC)c(OC)c3)C1=C[C@H](C(C)C)O[C@@H]2C1CC1	i
CCn1nnc(C(=O)O)c1C(=O)O	9.9	HuH7 TTR inh=i;TTR act confirm=i
COC(=O)[C@]12C[C@H](CC(=O)NCc3cccs3)C(=O)N(Cc3ccco3)C1=C[C@H](C1CCCC1)O[C@@H]2C	i
C[C@H]1CN([C@@H](C)CO)S(=O)(=O)c2ccc(Br)cc2O[C@@H]1CN(C)C(=O)C1CCOCC1	24	HuH7 TTR inh=i;TTR act confirm=i
CCC(=O)N(C)C[C@H]1Oc2cc(Br)ccc2S(=O)(=O)N([C@@H](C)CO)C[C@H]1C	15	HuH7 TTR inh=i;TTR act confirm=i
O=Cc1cc(CCC(=O)O)ccc1O	11	HuH7 TTR inh=i;TTR act confirm=i
CC(C)(C)NC(=O)[C@H](c1cccnc1)N(C(=O)c1ccco1)c1ccc(C(C)(C)C)cc1	i
Cc1ccc(CSCCNC(=O)CN2C(=O)c3ccccc3S2(=O)=O)cc1	9.9	HuH7 TTR inh=i;TTR act confirm=i
O=C(CN1CCOCC1)NCCNS(=O)(=O)c1ccccc1	i
O=C(OCC#CCSc1nnc(-c2cccc3ccccc23)o1)c1ccc(F)nc1	i
Cc1csc(NC(=O)c2nc3nccc(C)n3n2)n1	11	HuH7 TTR inh=i;TTR act confirm=i
CCCC[C@H](C(=O)N(C)c1ccccc1)[C@@H](O)c1ccc2ccccc2c1	i
CCn1c(CCNC(=O)c2ccccc2Cl)n[nH]c1=S	22	HuH7 TTR inh=i;TTR act confirm=i
Cc1cccc(CNS(=O)(=O)c2ccc(-c3ccc(=O)[nH]n3)s2)c1	i
CCCC1CCC2(CC1)CCC2OC(=O)Nc1c(OC)cccc1OC (centres undefined)	i
CC(C)Cn1c(SC(C)C(=O)Nc2ccc(N3CCOCC3)cc2)nc2ccccc21 (centres undefined)	i
CC(C)C[C@H](NC1(C(=O)NC2CCCCC2)CCOCC1)C(=O)NCC(c1ccccc1)c1ccccc1	i
O=C(CN(Cc1ccco1)Cc1cccs1)N1CCN(S(=O)(=O)c2cccc(F)c2)CC1	i
CCc1nnc(NC(=O)c2cccc(S(=O)(=O)N3CCN(C(C)=O)CC3)c2)s1	i
CC(C)(C)[C@H]1C=C(C(=O)O)O[C@@H](OCCCCO)C1	i
Cc1ccc(CN2CCCCC(NC(=O)c3ccc(-c4ccccc4)cc3)C2=O)cc1 (centres undefined)	i
O=C(OCc1cn(Cc2ccccc2Cl)nn1)N1CCOCC1	i
COCCCNC(=O)C[C@H]1C[C@@]2(C(=O)OC)C(=C[C@H](C3CCCC3)O[C@@H]2C)N(Cc2cccc3ccccc23)C1=O	i
SMILES	TTR transcr act	others
S=C(Nc1ccccc1)OCCN1CCCC12CCC(c1ccccc1)CC2 (centres undefined)	i
CCC[C@H]1[C@@H](OC(=O)NCc2ccc(C)o2)CC[C@@]23CCCN2C(=O)CCC[C@@H]13	i
O=C(CN1C(=O)C(=O)N(CCC2=CCCCC2)C1=O)Nc1ccc(F)cc1F	i
O=C(CC[C@H]1O[C@@H](n2ccc(=O)[nH]c2=O)[C@H](O)[C@@H]1O)N[C@@H](Cc1ccccc1)C(=O)NCc1ccccc1	15.0	HuH7 TTR inh=i;TTR act confirm=i
Cc1ccccc1Cn1cc(COC(=O)N2CCOCC2)nn1	i
Cc1cc(C)c(NC(=O)COC(=O)C2CCCO2)c(C)c1 (centres undefined)	i
O=C(Nc1ccc(Cl)cc1)C1Cc2c(-c3ccc(Cl)cc3)ccnc2O1 (centres undefined)	i
CCc1ccc(Oc2c(Cl)cnn(-c3ccc(C)cc3)c2=O)cc1	i
O=C(N/N=C/c1cccnc1)c1ccc2c(c1)OCCO2	18	HuH7 TTR inh=i;TTR act confirm=i
CCc1ccccc1NC(=O)C1CCCN1S(=O)(=O)c1ccc(-c2ccc(=O)[nH]n2)s1 (centres undefined)	i
CC(CNCCCn1cnc2c(OCc3ccccc3)ncnc21)c1ccccc1 (centres undefined)	i
C[C@@H]1CN([C@@H](C)CO)C(=O)c2cccc(NS(C)(=O)=O)c2O[C@H]1CN(C)Cc1ccc(C(=O)O)cc1	i
COc1ccc(N(C(C)C(=O)NN=C2CCCCCCC2)S(C)(=O)=O)cc1 (centres undefined)	15	HuH7 TTR inh=i;TTR act confirm=i
COC(=O)[C@]12C[C@H](CC(=O)NCC3CCCCC3)C(=O)N(Cc3ccco3)C1=C[C@H](C1CCCC1)O[C@@H]2C	i
CCOC(=O)[C@]12CCCC=C1N(Cc1ccccc1)C(=O)[C@H](CC(=O)NCc1ccc(OC)c(OC)c1)C2	i
COC(=O)[C@]12C[C@H](CC(=O)N3CCCCC3)C(=O)N(Cc3ccc(Cl)cc3Cl)C1=C[C@H](C1CCCC1)O[C@@H]2C	i
C[C@H]1C(c2ccccc2F)O[C@]2(C[C@H](O)c3c(ccc4ccccc34)O2)C[C@@H]1O (some centres undefined)	i
CC(C)(C)NC(=O)NC(=O)CSc1nnc2ccccn12	i
C[C@H]1[C@@H](N)CC[C@@]23CCCN2C(=O)CCC[C@@H]13	i
Cc1ccc(SCC(=O)NCCSCc2ccccc2)cc1	i
CNc1nc(N)c([N+](=O)[O-])c(Nc2ccccc2)n1	i
O=S(=O)(NCc1cc(-c2ccc(Cl)cc2)no1)c1ccc(Cl)cc1	i
Cc1ccc(S(=O)(=O)Nc2nsc(N)n2)cc1	i
O=C(N=C1SC2CS(=O)(=O)CC2N1Cc1ccccc1)C1CC1 (centres undefined)	i
Cc1cc(NC(=O)C2CCCCC2)ncc1NC(=O)c1ccccn1	14	HuH7 TTR inh=i;TTR act confirm=i
SMILES	TTR transcr act	others
CCOC(=O)c1c(-c2ccccc2)csc1NC(=O)C(C)NCCCN1CCOCC1 (centres undefined)	13.5	HuH7 TTR inh=i;TTR act confirm=i
Cc1ccccc1NC(=O)CCCCCN1C(=O)[C@@H]2Cc3ccccc3CN2C1=O	i
CC(C)C[C@H](NC(=O)N1CC(=O)Nc2ccccc21)C(=O)N[C@@H](C(=O)O)c1ccccc1	i
CCC[C@H]1[C@@H](OC(=O)NCc2ccc(C(F)(F)F)cc2)CC[C@@]23CCCN2C(=O)CCC[C@@H]13	i
COc1ccc(NC(=O)Cn2nnc(C(=O)NCc3cccs3)c2N)c(OC)c1	i
CC(C)(C)c1cc(C(=O)Nc2ccc(F)cc2)n(Cc2ccc(F)cc2)n1	i
O=C(CCc1ccccc1-c1ccccc1CCNC(=O)c1c(F)cccc1F)NCc1ccccc1	i
OCCNCc1ccc(OC2CCCC2)cc1	i
c1cncc(CNc2nc(N3CCOCC3)nc(N3CCOCC3)n2)c1	i
CCOc1c2ccc(C(=O)NCCc3ccc(C)cc3)cc2nn1CC	i
COC(=O)[C@]12C[C@H](CC(=O)N3CCC(c4ccccc4)CC3)C(=O)N(Cc3ccc(Cl)cc3Cl)C1=C[C@H](C1CCCC1)O[C@@H]2C	i
CCOC(=O)Nc1nc(-c2ccccc2)c(C(=O)c2ccc(Cl)cc2)s1	11	HuH7 TTR inh=23;TTR act confirm=i
CCCCc1ccc2nc(NC(=O)c3ccc(Br)o3)sc2c1	i
COc1ccccc1Nc1nnc(SCC(=O)Nc2cc(C)on2)s1	i
COC[C@H]1CCCN1c1cccc2c1S(=O)(=O)N(C1CC1)CC[C@@H](C)O2	i
CSc1ccc(-c2csc(N3CCC(C(N)=O)CC3)n2)cc1	i
O=C(Nc1ccc2c(c1)Cc1ccccc1-2)NC1CCCCN(Cc2ccc(Cl)cc2)C1=O (centres undefined)	i
C[C@H]1CCCN1c1cccc2c1S(=O)(=O)N(C1CC1)CCCO2	i
